# Reference: publication PMC7862700, “An all-to-all approach to the identification of sequence-specific readers for epigenetic DNA modifications on cytosine”
# How the values were obtained:
# Assay in all cases: DAPPL (digital affinity profiling via proximity ligation, sequencing); 10 mM Tris-HCl pH 7.5, 50 mM NaCl, 1 mM DTT, 4% glycerol, room temperature, 30 min; GST-TFs on glutathione beads, 16-mer random dsDNA library, 0.1% formaldehyde crosslink after washing; high values mean tight binding
# Conditions in all cases: protein: recombinant; tags: N-terminal GST; dsDNA, one strand shown
# [1] = target: T1, FLI1 (Homo sapiens, UniProt Q01543 1-452)
# T1 sequence: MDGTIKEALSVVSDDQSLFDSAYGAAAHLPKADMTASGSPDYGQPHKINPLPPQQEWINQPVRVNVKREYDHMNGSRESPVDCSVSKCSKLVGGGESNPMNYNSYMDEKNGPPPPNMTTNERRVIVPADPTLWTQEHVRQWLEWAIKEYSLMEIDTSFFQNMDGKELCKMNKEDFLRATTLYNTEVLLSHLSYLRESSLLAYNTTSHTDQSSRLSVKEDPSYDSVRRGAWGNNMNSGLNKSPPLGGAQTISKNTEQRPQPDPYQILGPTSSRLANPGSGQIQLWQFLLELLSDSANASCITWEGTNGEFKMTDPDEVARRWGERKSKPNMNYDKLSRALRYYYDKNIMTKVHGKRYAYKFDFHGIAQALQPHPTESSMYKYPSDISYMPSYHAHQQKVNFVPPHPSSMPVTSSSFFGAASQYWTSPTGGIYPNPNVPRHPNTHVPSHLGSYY
# Method in brief: (§1)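 Sequencing on an Illumina NextSeq500 followed washing, crosslinking with 0.1% formaldehyde, proximity ligation (BsaI/T4 ligase, 1 h, 37 °C) and PCR amplification of pools that had been incubated for 30 min at room temperature with 200 nmole of a random double-stranded 16-mer DNA library in Tris/NaCl/DTT/glycerol buffer. Each pool held DNA-barcoded human transcription factors, expressed in yeast as GST fusions and captured on glutathione beads, plus a tag-only sample. Binding signal is a hexamer's read frequency for a factor divided by its frequency in the tag-only sample.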
# [2] = target: T2, ELK1 (Homo sapiens, UniProt P19419 1-428)
# T2 sequence: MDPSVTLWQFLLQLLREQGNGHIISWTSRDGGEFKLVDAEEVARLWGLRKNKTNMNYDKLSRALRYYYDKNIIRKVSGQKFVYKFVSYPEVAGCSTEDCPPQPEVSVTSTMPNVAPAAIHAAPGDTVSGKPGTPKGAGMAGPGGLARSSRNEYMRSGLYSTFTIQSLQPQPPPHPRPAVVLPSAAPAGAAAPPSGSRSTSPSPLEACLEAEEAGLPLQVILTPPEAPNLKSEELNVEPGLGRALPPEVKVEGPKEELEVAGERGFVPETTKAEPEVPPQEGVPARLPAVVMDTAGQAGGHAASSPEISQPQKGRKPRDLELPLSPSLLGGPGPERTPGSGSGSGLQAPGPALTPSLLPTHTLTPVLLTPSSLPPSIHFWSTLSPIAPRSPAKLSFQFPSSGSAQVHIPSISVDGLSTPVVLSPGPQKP
# Method in brief: as §1
# [3] = target: T3, GABPA (Homo sapiens, UniProt Q06546 1-454)
# T3 sequence: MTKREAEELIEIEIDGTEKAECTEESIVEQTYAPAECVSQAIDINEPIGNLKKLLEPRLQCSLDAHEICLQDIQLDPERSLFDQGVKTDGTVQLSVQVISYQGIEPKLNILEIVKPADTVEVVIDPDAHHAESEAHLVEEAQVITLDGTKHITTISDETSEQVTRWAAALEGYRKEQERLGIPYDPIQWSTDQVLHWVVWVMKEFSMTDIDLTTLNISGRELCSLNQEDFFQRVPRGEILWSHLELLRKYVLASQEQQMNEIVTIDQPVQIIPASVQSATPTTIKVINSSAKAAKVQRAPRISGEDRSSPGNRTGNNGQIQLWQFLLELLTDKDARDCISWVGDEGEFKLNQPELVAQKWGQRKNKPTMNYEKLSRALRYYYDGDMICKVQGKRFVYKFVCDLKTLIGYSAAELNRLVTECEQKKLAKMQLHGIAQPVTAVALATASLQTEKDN
# Method in brief: as §1
# [4] = target: T4, ERG (Homo sapiens, UniProt P11308 1-479)
# T4 sequence: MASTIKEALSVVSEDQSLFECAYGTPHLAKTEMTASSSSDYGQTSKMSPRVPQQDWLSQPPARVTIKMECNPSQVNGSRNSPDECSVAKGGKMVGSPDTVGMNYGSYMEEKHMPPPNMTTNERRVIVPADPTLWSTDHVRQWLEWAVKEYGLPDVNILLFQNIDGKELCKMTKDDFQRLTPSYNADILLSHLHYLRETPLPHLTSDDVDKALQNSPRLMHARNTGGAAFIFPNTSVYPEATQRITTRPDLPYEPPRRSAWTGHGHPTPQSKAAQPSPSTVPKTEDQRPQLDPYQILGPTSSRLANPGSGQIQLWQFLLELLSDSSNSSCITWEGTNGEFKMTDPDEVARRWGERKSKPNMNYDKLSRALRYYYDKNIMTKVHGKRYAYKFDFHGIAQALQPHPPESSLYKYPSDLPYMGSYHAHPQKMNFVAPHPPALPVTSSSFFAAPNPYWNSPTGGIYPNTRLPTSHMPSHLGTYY
# Method in brief: as §1
# [5] = target: ELF1 (Homo sapiens, UniProt P32519 1-619)
# Method in brief: as §1
# [6] = target: T5, EHF (Homo sapiens, UniProt Q9NZC4 1-300)
# T5 sequence: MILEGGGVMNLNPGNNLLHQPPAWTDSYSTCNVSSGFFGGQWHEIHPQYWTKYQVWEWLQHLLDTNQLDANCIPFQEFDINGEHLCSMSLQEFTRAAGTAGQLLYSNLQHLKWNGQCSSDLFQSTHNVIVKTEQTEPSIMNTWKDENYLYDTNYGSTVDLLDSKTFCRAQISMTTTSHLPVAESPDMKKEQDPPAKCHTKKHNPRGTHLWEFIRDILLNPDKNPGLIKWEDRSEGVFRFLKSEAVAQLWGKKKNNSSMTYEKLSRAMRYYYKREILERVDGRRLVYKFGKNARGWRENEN
# Method in brief: as §1
# [7] = target: SPI1 (Homo sapiens, UniProt P17947 1-270)
# Method in brief: as §1
# [8] = target: SPIB (Homo sapiens, UniProt Q01892 1-262)
# Method in brief: as §1
# [9] = target: T6, ELK3 (Homo sapiens, UniProt P41970 1-407)
# T6 sequence: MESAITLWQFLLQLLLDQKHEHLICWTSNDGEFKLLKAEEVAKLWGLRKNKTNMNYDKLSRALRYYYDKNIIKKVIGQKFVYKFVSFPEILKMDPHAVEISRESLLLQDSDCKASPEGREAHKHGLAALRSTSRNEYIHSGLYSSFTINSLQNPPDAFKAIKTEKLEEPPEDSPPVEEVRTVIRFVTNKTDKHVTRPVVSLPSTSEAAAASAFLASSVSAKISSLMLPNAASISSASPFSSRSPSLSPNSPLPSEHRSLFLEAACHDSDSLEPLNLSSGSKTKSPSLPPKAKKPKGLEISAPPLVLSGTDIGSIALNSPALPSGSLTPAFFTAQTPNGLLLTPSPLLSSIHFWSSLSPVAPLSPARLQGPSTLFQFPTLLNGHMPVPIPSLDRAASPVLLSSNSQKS
# Method in brief: as §1
# Sequence of SPIB (Q01892 whole entry): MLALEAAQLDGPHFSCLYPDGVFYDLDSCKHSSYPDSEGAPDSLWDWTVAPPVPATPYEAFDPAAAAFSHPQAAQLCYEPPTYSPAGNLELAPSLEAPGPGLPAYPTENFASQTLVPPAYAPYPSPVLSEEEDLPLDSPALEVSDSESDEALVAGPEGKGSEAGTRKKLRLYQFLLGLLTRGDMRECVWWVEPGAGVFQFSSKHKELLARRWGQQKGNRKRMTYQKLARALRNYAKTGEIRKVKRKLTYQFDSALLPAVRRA
# Sequence of ELF1 (P32519 whole entry): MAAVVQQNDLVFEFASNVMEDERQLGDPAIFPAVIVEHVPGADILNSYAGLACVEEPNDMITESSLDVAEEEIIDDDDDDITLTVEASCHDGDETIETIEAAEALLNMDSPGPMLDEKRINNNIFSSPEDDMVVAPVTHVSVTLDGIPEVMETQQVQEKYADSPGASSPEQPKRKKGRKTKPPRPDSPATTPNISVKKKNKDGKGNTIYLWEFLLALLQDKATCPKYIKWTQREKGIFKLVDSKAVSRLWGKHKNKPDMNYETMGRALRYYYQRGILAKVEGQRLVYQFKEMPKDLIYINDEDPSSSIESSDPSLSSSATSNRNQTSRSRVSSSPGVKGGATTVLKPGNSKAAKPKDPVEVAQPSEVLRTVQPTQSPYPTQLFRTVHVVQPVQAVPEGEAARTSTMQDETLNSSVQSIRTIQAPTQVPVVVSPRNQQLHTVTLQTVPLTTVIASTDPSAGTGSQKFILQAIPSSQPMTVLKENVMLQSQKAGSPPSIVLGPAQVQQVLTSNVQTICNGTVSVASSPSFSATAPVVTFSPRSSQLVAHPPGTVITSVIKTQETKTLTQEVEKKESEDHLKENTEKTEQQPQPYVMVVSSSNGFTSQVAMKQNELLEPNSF
Sequence,binding signal [1],binding signal [2],binding signal [3],binding signal [4],binding signal [5],binding signal [6],binding signal [7],binding signal [8],binding signal [9]
TGCCTC,"1.39 fold enrichment (6-mer frequency, TF over GST control)","1.31 fold enrichment (6-mer frequency, TF over GST control)","1.36 fold enrichment (6-mer frequency, TF over GST control)","1.35 fold enrichment (6-mer frequency, TF over GST control)","1.31 fold enrichment (6-mer frequency, TF over GST control)","1.26 fold enrichment (6-mer frequency, TF over GST control)","1.39 fold enrichment (6-mer frequency, TF over GST control)","1.4 fold enrichment (6-mer frequency, TF over GST control)","1.27 fold enrichment (6-mer frequency, TF over GST control)"
AATTGT,"1.3 fold enrichment (6-mer frequency, TF over GST control)","1.2 fold enrichment (6-mer frequency, TF over GST control)","1.21 fold enrichment (6-mer frequency, TF over GST control)","1.28 fold enrichment (6-mer frequency, TF over GST control)","1.27 fold enrichment (6-mer frequency, TF over GST control)","1.23 fold enrichment (6-mer frequency, TF over GST control)","1.33 fold enrichment (6-mer frequency, TF over GST control)","1.34 fold enrichment (6-mer frequency, TF over GST control)","1.29 fold enrichment (6-mer frequency, TF over GST control)"
ATTAAT,"1.23 fold enrichment (6-mer frequency, TF over GST control)","1.24 fold enrichment (6-mer frequency, TF over GST control)","1.29 fold enrichment (6-mer frequency, TF over GST control)","1.21 fold enrichment (6-mer frequency, TF over GST control)","1.23 fold enrichment (6-mer frequency, TF over GST control)","1.2 fold enrichment (6-mer frequency, TF over GST control)","1.21 fold enrichment (6-mer frequency, TF over GST control)","1.24 fold enrichment (6-mer frequency, TF over GST control)","1.26 fold enrichment (6-mer frequency, TF over GST control)"
TAAAAA,"1.27 fold enrichment (6-mer frequency, TF over GST control)","1.13 fold enrichment (6-mer frequency, TF over GST control)","1.36 fold enrichment (6-mer frequency, TF over GST control)","1.26 fold enrichment (6-mer frequency, TF over GST control)","1.26 fold enrichment (6-mer frequency, TF over GST control)","1.29 fold enrichment (6-mer frequency, TF over GST control)","1.53 fold enrichment (6-mer frequency, TF over GST control)","1.35 fold enrichment (6-mer frequency, TF over GST control)","1.32 fold enrichment (6-mer frequency, TF over GST control)"
GCCCTT,"1.23 fold enrichment (6-mer frequency, TF over GST control)","1.11 fold enrichment (6-mer frequency, TF over GST control)","1.18 fold enrichment (6-mer frequency, TF over GST control)","1.16 fold enrichment (6-mer frequency, TF over GST control)","1.25 fold enrichment (6-mer frequency, TF over GST control)","1.19 fold enrichment (6-mer frequency, TF over GST control)","1.22 fold enrichment (6-mer frequency, TF over GST control)","1.28 fold enrichment (6-mer frequency, TF over GST control)","1.24 fold enrichment (6-mer frequency, TF over GST control)"
ATCTTG,"1.35 fold enrichment (6-mer frequency, TF over GST control)","1.38 fold enrichment (6-mer frequency, TF over GST control)","1.27 fold enrichment (6-mer frequency, TF over GST control)","1.39 fold enrichment (6-mer frequency, TF over GST control)","1.33 fold enrichment (6-mer frequency, TF over GST control)","1.35 fold enrichment (6-mer frequency, TF over GST control)","1.3 fold enrichment (6-mer frequency, TF over GST control)","1.31 fold enrichment (6-mer frequency, TF over GST control)","1.41 fold enrichment (6-mer frequency, TF over GST control)"
TAAAAT,"1.17 fold enrichment (6-mer frequency, TF over GST control)","1.2 fold enrichment (6-mer frequency, TF over GST control)","1.25 fold enrichment (6-mer frequency, TF over GST control)","1.19 fold enrichment (6-mer frequency, TF over GST control)","1.24 fold enrichment (6-mer frequency, TF over GST control)","1.1 fold enrichment (6-mer frequency, TF over GST control)","1.25 fold enrichment (6-mer frequency, TF over GST control)","1.2 fold enrichment (6-mer frequency, TF over GST control)","1.1 fold enrichment (6-mer frequency, TF over GST control)"
CGCCTT,"1.45 fold enrichment (6-mer frequency, TF over GST control)","1.43 fold enrichment (6-mer frequency, TF over GST control)","1.45 fold enrichment (6-mer frequency, TF over GST control)","1.44 fold enrichment (6-mer frequency, TF over GST control)","1.44 fold enrichment (6-mer frequency, TF over GST control)","1.34 fold enrichment (6-mer frequency, TF over GST control)","1.35 fold enrichment (6-mer frequency, TF over GST control)","1.43 fold enrichment (6-mer frequency, TF over GST control)","1.46 fold enrichment (6-mer frequency, TF over GST control)"
